Source: PubChem BioAssay AID1159580 (chemical genetic matrix, 2015)
The whole screen tested about 5,500 compounds, of which about 2,000 (36%) were called active. Inconclusive results (about 18%) are left out. The list shows a part of the results. Unmarked numbers belong to inactive results. No stated cut-off is given here; in the data, active means normalized growth mostly below about 0.91 (no sharp cut-off); inconclusive means no clear call, values can overlap the other calls; inactive means mostly above about 0.92.

Assay: chemical genetic growth profiling, strain panel (AID 1159580);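 further: tested at 20 µM; growth read once vehicle control cultures reached saturation at 30 °C; 1 = growth at the plate median or of vehicle wells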
Details: S. cerevisiae deletion strains, growth OD
[1] = locus YDL101C, strain DUN1, stronger effect = lower value
[2] = locus YHR030C, strain SLT2, stronger effect = lower value

N#Cc1ccc(S(=O)(=O)Nc2ccccc2Oc2ccc(Cl)cc2Cl)cc1
normalized growth (locus YAR019C, strain CDC15, stronger effect = lower value): 0.98
normalized growth (locus YBL105C, strain PKC1, stronger effect = lower value): 0.98
normalized growth (locus YBR135W, strain CKS1, stronger effect = lower value): 0.976
normalized growth (locus YBR136W, strain MEC1, stronger effect = lower value): 0.985
normalized growth (locus YBR160W, strain CDC28, stronger effect = lower value): 0.983
normalized growth (locus YDL017W, strain CDC7, stronger effect = lower value): 0.979
normalized growth (locus YDL028C, strain MPS1, stronger effect = lower value): 0.979
normalized growth [1]: 0.986
normalized growth (locus YDL108W, strain KIN28, stronger effect = lower value): 0.973
normalized growth (locus YDL132W, strain cdc53, stronger effect = lower value): 0.979
normalized growth (locus YDL214C, strain PRR2, stronger effect = lower value): 0.968
normalized growth (locus YDR052C, strain DBF4, stronger effect = lower value): 0.979
normalized growth (locus YDR054C, strain cdc34, stronger effect = lower value): 0.974
normalized growth (locus YDR226W, strain ADK1, stronger effect = lower value): 0.969
normalized growth (locus YDR477W, strain SNF1, stronger effect = lower value): 0.935
normalized growth (locus YER123W, strain YCK3, stronger effect = lower value): 0.948
normalized growth (locus YER133W, strain GLC7, stronger effect = lower value): 0.928
normalized growth (locus YFL009W, strain cdc4, stronger effect = lower value): 0.987
normalized growth (locus YFL029C, strain CAK1, stronger effect = lower value): 0.979
normalized growth (locus YFR003C, strain YPI1, stronger effect = lower value): 0.974
normalized growth (locus YFR019W, strain FAB1, stronger effect = lower value): 0.955
normalized growth (locus YFR028C, strain CDC14, stronger effect = lower value): 0.98
normalized growth (locus YGR040W, strain KSS1, stronger effect = lower value): 0.945
normalized growth (locus YGR052W, strain FMP48, stronger effect = lower value): 0.985
normalized growth (locus YGR092W, strain DBF2, stronger effect = lower value): 0.879
normalized growth [2]: 0.88
normalized growth (locus YHR079C, strain IRE1, stronger effect = lower value): 0.931
normalized growth (locus YHR082C, strain KSP1, stronger effect = lower value): 1.07
normalized growth (locus YHR205W, strain SCH9, stronger effect = lower value): 0.936
normalized growth (locus YIL147C, strain SLN1, stronger effect = lower value): 0.986
normalized growth (locus YJL095W, strain BCK1, stronger effect = lower value): 0.905
normalized growth (locus YJL128C, strain PBS2, stronger effect = lower value): 0.961
normalized growth (locus YJL157C, strain FAR1, stronger effect = lower value): 0.947
normalized growth (locus YJR016C, strain ILV3, stronger effect = lower value): 0.97
normalized growth (locus YJR066W, strain TOR1 (second series), stronger effect = lower value): 0.9
normalized growth (locus YJR066W, strain TOR1, stronger effect = lower value): 1.04
normalized growth (locus YKL048C, strain ELM1, stronger effect = lower value): 0.959
normalized growth (locus YKL067W, strain YNK1, stronger effect = lower value): 0.973
normalized growth (locus YKL101W, strain HSL1, stronger effect = lower value): 0.957
normalized growth (locus YKL193C, strain SDS22, stronger effect = lower value): 0.978
normalized growth (locus YKL203C, strain TOR2, stronger effect = lower value): 1.02
normalized growth (locus YLR113W, strain HOG1, stronger effect = lower value): 0.836 (active)
normalized growth (locus YLR133W, strain CKI1, stronger effect = lower value): 0.972
normalized growth (locus YLR403W, strain SFP1, stronger effect = lower value): 0.912
normalized growth (locus YML070W, strain DAK1, stronger effect = lower value): 0.94
normalized growth (locus YMR001C, strain CDC5, stronger effect = lower value): 0.982
normalized growth (locus YMR205C, strain PFK2 (second series), stronger effect = lower value): 0.972
normalized growth (locus YMR277W, strain FCP1, stronger effect = lower value): 0.973
normalized growth (locus YNL006W, strain LST8, stronger effect = lower value): 0.977
normalized growth (locus YNL020C, strain ARK1, stronger effect = lower value): 0.965
normalized growth (locus YNL161W, strain CBK1, stronger effect = lower value): 0.982
normalized growth (locus YNL183C, strain NPR1, stronger effect = lower value): 1.08
normalized growth (locus YNL207W, strain RIO2, stronger effect = lower value): 0.979
normalized growth (locus YNL222W, strain SSU72, stronger effect = lower value): 0.978
normalized growth (locus YNL307C, strain MCK1 (second series), stronger effect = lower value): 0.965
normalized growth (locus YOL078W, strain AVO1, stronger effect = lower value): 0.971
normalized growth (locus YOL136C, strain PFK27, stronger effect = lower value): 0.967
normalized growth (locus YOR061W, strain CKA2, stronger effect = lower value): 0.872
normalized growth (locus YOR119C, strain RIO1, stronger effect = lower value): 1.01
normalized growth (locus YOR231W, strain MKK1, stronger effect = lower value): 1.01
normalized growth (locus YOR329C, strain SCD5, stronger effect = lower value): 0.982
normalized growth (locus YPL031C, strain PHO85, stronger effect = lower value): 0.926
normalized growth (locus YPL153C, strain RAD53, stronger effect = lower value): 0.945
normalized growth (locus YPL204W, strain HRR25, stronger effect = lower value): 0.949
normalized growth (locus YPL209C, strain IPL1, stronger effect = lower value): 0.983
normalized growth (locus YPL256C, strain CLN2, stronger effect = lower value): 0.967
normalized growth (locus YPR025C, strain CCL1, stronger effect = lower value): 0.976
normalized growth (locus YPR106W, strain ISR1, stronger effect = lower value): 0.96
normalized growth (locus YPR111W, strain DBF20, stronger effect = lower value): 0.963
normalized growth (strain NNK1, stronger effect = lower value): 0.981
normalized growth (strain TSCII, stronger effect = lower value): 0.99

COc1ccc(S(=O)(=O)Nc2ccccc2Oc2ccc(Cl)cc2Cl)cc1OC
normalized growth (locus YAL013W, strain DEP1, stronger effect = lower value): 1.01
normalized growth (locus YBR229C, strain ROT2, stronger effect = lower value): 1.01
normalized growth (locus YCL061C, strain MRC1, stronger effect = lower value): 1.07
normalized growth [1]: 1.08
normalized growth (locus YDL134C, strain PPH21, stronger effect = lower value): 1.01
normalized growth (locus YDR150W, strain NUM1, stronger effect = lower value): 0.933
normalized growth (locus YEL061C, strain CIN8, stronger effect = lower value): 0.999
normalized growth (locus YGR078C, strain PAC10, stronger effect = lower value): 1.04
normalized growth (locus YGR229C, strain SMI1, stronger effect = lower value): 0.995
normalized growth [2]: 1.06
normalized growth (locus YHR087W, strain rtc3, stronger effect = lower value): 0.988
normalized growth (locus YJL187C, strain SWE1, stronger effect = lower value): 1
normalized growth (locus YJR043C, strain POL32, stronger effect = lower value): 1.05
normalized growth (locus YJR075W, strain HOC1, stronger effect = lower value): 1
normalized growth (locus YKL190W, strain CNB1, stronger effect = lower value): 1.01
normalized growth (locus YLR039C, strain RIC1, stronger effect = lower value): 1.06
normalized growth (locus YLR058C, strain SHM2 (second series), stronger effect = lower value): 0.988
normalized growth (locus YLR085C, strain ARP6, stronger effect = lower value): 1.08
normalized growth (locus YLR262C, strain YPT6, stronger effect = lower value): 0.99
normalized growth (locus YML094W, strain GIM5, stronger effect = lower value): 1
normalized growth (locus YMR219W, strain ESC1, stronger effect = lower value): 1
normalized growth (locus YMR263W, strain SAP30, stronger effect = lower value): 0.967
normalized growth (locus YMR307W, strain GAS1, stronger effect = lower value): 0.986
normalized growth (locus YNL128W, strain TEP1, stronger effect = lower value): 1
normalized growth (locus YNL153C, strain GIM3, stronger effect = lower value): 1.03
normalized growth (locus YNL298W, strain CLA4 (second series), stronger effect = lower value): 1.05
normalized growth (locus YNL322C, strain KRE1, stronger effect = lower value): 0.988
normalized growth (locus YNR030W, strain Alg12, stronger effect = lower value): 1.02
normalized growth (locus YPL055C, strain LGE1, stronger effect = lower value): 0.959
normalized growth (locus YPL241C, strain CIN2, stronger effect = lower value): 1.03
normalized growth (locus YPR135W, strain CTF4, stronger effect = lower value): 1.03
